Experimental data reported in PubChem BioAssay (Tox21).
Unmarked numbers belong to inactive results. Results filed as inconclusive are left out. A call without a number means that no potency is given here. Calls of active or inactive are those of the source. The call rests on the fitted dose curve.

biological target: Estrogen receptor (Homo sapiens) (UniProt P03372); experiment: qHTS assay to identify small molecule agonists of the estrogen receptor alpha (ER-alpha) signaling pathway in the presence of an antagonist (AID 1259383); conditions: VM7Luc4E2 cells, ERE-luciferase, +ICI-182,780, 22 h; series mostly up to 92.4 µM; further: top concentration of the series differs between compounds; nearly all actives have a fitted effect of over 15% in size
Procedure, shortened: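 Quantitative HTS confirmation: compounds titrated at 15 concentrations onto estrogen-deprived VM7Luc4E2 cells carrying a four-ERE luciferase construct, with ICI-182,780 present at 10.0nM final. Signal is luminescence after 22hr exposure.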

Sequence of Estrogen receptor (Homo sapiens) (P03372 whole entry, looked up): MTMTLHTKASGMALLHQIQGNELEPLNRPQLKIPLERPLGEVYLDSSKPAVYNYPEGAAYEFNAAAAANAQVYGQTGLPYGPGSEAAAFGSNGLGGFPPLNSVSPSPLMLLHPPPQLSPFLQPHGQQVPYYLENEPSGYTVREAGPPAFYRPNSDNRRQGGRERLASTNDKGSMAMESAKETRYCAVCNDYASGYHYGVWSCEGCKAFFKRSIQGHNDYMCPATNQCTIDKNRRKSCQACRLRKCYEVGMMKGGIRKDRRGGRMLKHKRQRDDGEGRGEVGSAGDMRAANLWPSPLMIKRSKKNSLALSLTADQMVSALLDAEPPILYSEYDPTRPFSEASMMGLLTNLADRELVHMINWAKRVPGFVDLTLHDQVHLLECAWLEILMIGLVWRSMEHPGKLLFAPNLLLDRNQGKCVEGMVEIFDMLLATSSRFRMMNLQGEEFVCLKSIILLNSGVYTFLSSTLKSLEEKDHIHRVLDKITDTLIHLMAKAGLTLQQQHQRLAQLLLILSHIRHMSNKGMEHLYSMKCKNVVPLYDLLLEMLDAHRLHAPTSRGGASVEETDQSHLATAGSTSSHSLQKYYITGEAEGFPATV

Row | Compound | Potency | activation
1 | CC(C)(C)NCC(O)COc1ccc(NC(=O)NC2CCCCC2)cc1 (stereo not drawn) | inactive | –
2 | O=C(O)c1ccc2cc(O)ccc2c1 | inactive | –
3 | CC(O)CN (stereo not drawn) | inactive | –
4 | CCCCCC1CCC(=O)O1 (stereo not drawn) | inactive | –
5 | OCCc1ccncc1 | inactive | –
6 | CCCCOC(=O)C(C)Oc1ccc(Oc2ccc(C(F)(F)F)cn2)cc1 (stereo not drawn) | inactive | –
7 | O=Cc1ccc(Cl)c([N+](=O)[O-])c1 | inactive | –
8 | CCC(CC)C(=O)O | inactive | –
9 | Nc1ccc(F)cc1F | inactive | –
10 | CCOC(OCC)OCC | inactive | –
11 | CCCC1CCCC(=O)O1 (stereo not drawn) | inactive | –
12 | C=CCCC | inactive | –
13 | O=C(c1ccco1)N1CCNCC1 | inactive | –
14 | COC(=O)c1cc(Cl)ccc1[N+](=O)[O-] | inactive | –
15 | CC1(C)CC(=O)CC(C)(C)N1 | inactive | –
16 | S=c1[nH][nH]c(=S)s1 | inactive | –

Row | Compound | Potency | activation
17 | CCCCCCCCCCCC(=O)OCC | inactive | –
18 | CCCCCCCCCCCCCCCCCCCl | – | 0.705% [at 8.39 µM]
19 | CCCC(=O)OCc1ccccc1 | inactive | –
20 | O=C(O)c1ccccc1-n1cc(C(=O)O)c(=O)c2cc(Nc3c(F)cc(F)cc3Cl)c(Cl)cc21 | inactive | –
21 | CCCCCCCCS | inactive | –
22 | CCCOC(C)=O | inactive | –
23 | C[C@@H](O)[C@H]1C(=O)N2C(C(=O)O)=C(S[C@@H]3CN[C@H](CNS(N)(=O)=O)C3)[C@H](C)[C@H]12 | inactive | –
24 | FC(F)(Cl)C(F)(Cl)Cl | inactive | –
25 | Cc1ccc2c(Cl)cc(Cl)c(O)c2n1 | inactive | –
26 | N#C[C@@H]1CC(F)(F)CN1C(=O)CNC1CC2CCC(C1)N2c1ncccn1 (stereo partly drawn) | inactive | –
27 | O=C1C=CCCC1 | inactive | –
28 | NC(=O)c1ccccc1 | inactive | –
29 | C/C(=C(\CCO)SS/C(CCO)=C(\C)N(C=O)Cc1cnc(C)nc1N)N(C=O)Cc1cnc(C)nc1N | inactive | –
30 | Clc1nc2ccccc2nc1Cl | inactive | –
31 | CC(C)=CCC[C@H](C)CCO | inactive | –

system: not listed separately; experiment: qHTS assay to identify small molecule agonists or antagonists of the thyroid stimulating hormone receptor (TSHR) signaling pathway - wild type cell line counter screen (AID 1259384); conditions: HEK293 wild type, cAMP HTRF counter-screen, hits give high values; series mostly up to 92.4 µM
Procedure, shortened: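 Wild-type Hek293 cells, 800/well, 18 h at 37C, then compound with Ro20-1724 for 30 min RT. cAMP by HTRF (cAMP-d2/anti-cAMP cryptate), 1 h RT, fluorescence read. 15 concentrations, triplicates.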

Row | Compound | outcome
32 | CC(C)(C)NCC(O)COc1ccc(NC(=O)NC2CCCCC2)cc1 (stereo not drawn) | inactive
33 | CC(C(=O)O)c1ccc2c(c1)Cc1cccnc1O2 (stereo not drawn) | inactive
34 | CC(O)CN (stereo not drawn) | inactive
35 | CCCCCC1CCC(=O)O1 (stereo not drawn) | inactive
36 | O=Cc1ccc(Cl)c([N+](=O)[O-])c1 | inactive
37 | CCOC(OCC)OCC | inactive
38 | CCCC1CCCC(=O)O1 (stereo not drawn) | inactive
39 | C=C[Si]1(C)O[Si](C)(C=C)O[Si](C)(C=C)O[Si](C)(C=C)O1 (stereo not drawn) | inactive
40 | O=C(c1ccco1)N1CCNCC1 | inactive
41 | COC(=O)c1cc(Cl)ccc1[N+](=O)[O-] | inactive
42 | CC1(C)CC(=O)CC(C)(C)N1 | inactive
43 | CCCCCCCCCCCC(=O)OCC | inactive
44 | CCCC(=O)OCc1ccccc1 | inactive
45 | O=C(O)c1ccccc1-n1cc(C(=O)O)c(=O)c2cc(Nc3c(F)cc(F)cc3Cl)c(Cl)cc21 | inactive
46 | CCCOC(C)=O | inactive
47 | C[C@@H](O)[C@H]1C(=O)N2C(C(=O)O)=C(S[C@@H]3CN[C@H](CNS(N)(=O)=O)C3)[C@H](C)[C@H]12 | inactive
48 | FC(F)(Cl)C(F)(Cl)Cl | inactive
49 | Cc1ccc2c(Cl)cc(Cl)c(O)c2n1 | inactive
50 | O=C1C=CCCC1 | inactive
51 | C/C(=C(\CCO)SS/C(CCO)=C(\C)N(C=O)Cc1cnc(C)nc1N)N(C=O)Cc1cnc(C)nc1N | inactive
52 | CCCCCCCCCCCCCCCCC(=O)O | inactive
53 | Clc1nc2ccccc2nc1Cl | inactive
